PubChem BioAssay
Several values for one entry are separate records, joined by “and”; a condition that tells them apart may be missing. Equal values may be shown once. Activity calls are given as the source filed them.

How the values were obtained:
[1] = binders of probe aFSTL3 on microarray, primary screen, stem cell growth factor project, biochemical, small-molecule microarray, fluorescence 635/667 (AID 1064); details: higher = more signal;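 note: measures binding of the biotinylated anti-FSTL3 antibody to printed compounds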
[2] = binders from COS7 lysate, DM2A8 probe, primary screen, torsin A project, cell lysate, small-molecule microarray, fluorescence 635/667 (AID 1065); details: higher = more signal, COS7 lysate expressing mutant human TOR1A
[3] = binders of probe aFGF2 on microarray, primary screen, stem cell growth factor project, biochemical, small-molecule microarray, fluorescence 635/667 (AID 1067); details: higher = more signal;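 note: measures binding of biotinylated aFGF2 protein to printed compounds on slides; z-score merges feature fluorescence and signal-to-noise across triplicate slides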
[4] = binders of probe aFGF10 on microarray, primary screen, stem cell growth factor project, biochemical, small-molecule microarray, fluorescence 635/667 (AID 1071); details: higher = more signal;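 note: score merges 667 nm spot intensity and signal to noise from triplicate slides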
[5] = target: Neurogenic locus notch homolog protein 2 (Homo sapiens) (UniProt Q04721); assay: Notch2 binders on small-molecule microarrays, primary screen, biochemical, small-molecule microarray, 635 nm fluorescence, stem cell growth factors (AID 1073); details: Notch2 binding, higher = more signal
[6] = target: Pro-neuregulin-1, membrane-bound isoform (Homo sapiens) (UniProt Q02297); assay: NRG1 binders on small-molecule microarrays, primary screen, psychiatric disease protein project, biochemical, small-molecule microarray, fluorescence 635/667 (AID 1075); details: NRG1 binding, 635 nm fluorescence, higher = more signal;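 note: score combines 667 nm spot fluorescence with signal to noise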
[7] = system: Neuregulin-1 EGF-like domain; assay: binders of neuregulin-1 EGF-like domain, primary screen, biochemical, small-molecule microarray, 635 nm fluorescence (AID 1081); details: small-molecule microarray binding, higher = more signal;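 note: binding of the protein to compounds printed on small-molecule microarray slides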
[8] = FRG1 promoter luciferase signal modulators, primary screen, FRG1 inhibition for FSHD, cell-based, C2C12 myotubes, firefly/Renilla luciferase, luminescence (AID 1084); details: higher = more signal, called active from +8 up or from −8 down
[9] = binders of probe aFST on microarray, primary screen, stem cell growth factor project, biochemical, small-molecule microarray, fluorescence 635/667 (AID 1086); details: higher = more signal;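 note: score merges 667 nm fluorescence with signal-to-noise of each printed compound spot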
[10] = binders of probe aHhip on microarray, primary screen, stem cell growth factor project, biochemical, small-molecule microarray, fluorescence 635/667 (AID 1087); details: higher = more signal;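 note: score merges spot fluorescence at 667nm with spot signal to noise ratio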

Neurogenic locus notch homolog protein 2 (Homo sapiens), sequence (Q04721 whole entry, looked up, canonical isoform): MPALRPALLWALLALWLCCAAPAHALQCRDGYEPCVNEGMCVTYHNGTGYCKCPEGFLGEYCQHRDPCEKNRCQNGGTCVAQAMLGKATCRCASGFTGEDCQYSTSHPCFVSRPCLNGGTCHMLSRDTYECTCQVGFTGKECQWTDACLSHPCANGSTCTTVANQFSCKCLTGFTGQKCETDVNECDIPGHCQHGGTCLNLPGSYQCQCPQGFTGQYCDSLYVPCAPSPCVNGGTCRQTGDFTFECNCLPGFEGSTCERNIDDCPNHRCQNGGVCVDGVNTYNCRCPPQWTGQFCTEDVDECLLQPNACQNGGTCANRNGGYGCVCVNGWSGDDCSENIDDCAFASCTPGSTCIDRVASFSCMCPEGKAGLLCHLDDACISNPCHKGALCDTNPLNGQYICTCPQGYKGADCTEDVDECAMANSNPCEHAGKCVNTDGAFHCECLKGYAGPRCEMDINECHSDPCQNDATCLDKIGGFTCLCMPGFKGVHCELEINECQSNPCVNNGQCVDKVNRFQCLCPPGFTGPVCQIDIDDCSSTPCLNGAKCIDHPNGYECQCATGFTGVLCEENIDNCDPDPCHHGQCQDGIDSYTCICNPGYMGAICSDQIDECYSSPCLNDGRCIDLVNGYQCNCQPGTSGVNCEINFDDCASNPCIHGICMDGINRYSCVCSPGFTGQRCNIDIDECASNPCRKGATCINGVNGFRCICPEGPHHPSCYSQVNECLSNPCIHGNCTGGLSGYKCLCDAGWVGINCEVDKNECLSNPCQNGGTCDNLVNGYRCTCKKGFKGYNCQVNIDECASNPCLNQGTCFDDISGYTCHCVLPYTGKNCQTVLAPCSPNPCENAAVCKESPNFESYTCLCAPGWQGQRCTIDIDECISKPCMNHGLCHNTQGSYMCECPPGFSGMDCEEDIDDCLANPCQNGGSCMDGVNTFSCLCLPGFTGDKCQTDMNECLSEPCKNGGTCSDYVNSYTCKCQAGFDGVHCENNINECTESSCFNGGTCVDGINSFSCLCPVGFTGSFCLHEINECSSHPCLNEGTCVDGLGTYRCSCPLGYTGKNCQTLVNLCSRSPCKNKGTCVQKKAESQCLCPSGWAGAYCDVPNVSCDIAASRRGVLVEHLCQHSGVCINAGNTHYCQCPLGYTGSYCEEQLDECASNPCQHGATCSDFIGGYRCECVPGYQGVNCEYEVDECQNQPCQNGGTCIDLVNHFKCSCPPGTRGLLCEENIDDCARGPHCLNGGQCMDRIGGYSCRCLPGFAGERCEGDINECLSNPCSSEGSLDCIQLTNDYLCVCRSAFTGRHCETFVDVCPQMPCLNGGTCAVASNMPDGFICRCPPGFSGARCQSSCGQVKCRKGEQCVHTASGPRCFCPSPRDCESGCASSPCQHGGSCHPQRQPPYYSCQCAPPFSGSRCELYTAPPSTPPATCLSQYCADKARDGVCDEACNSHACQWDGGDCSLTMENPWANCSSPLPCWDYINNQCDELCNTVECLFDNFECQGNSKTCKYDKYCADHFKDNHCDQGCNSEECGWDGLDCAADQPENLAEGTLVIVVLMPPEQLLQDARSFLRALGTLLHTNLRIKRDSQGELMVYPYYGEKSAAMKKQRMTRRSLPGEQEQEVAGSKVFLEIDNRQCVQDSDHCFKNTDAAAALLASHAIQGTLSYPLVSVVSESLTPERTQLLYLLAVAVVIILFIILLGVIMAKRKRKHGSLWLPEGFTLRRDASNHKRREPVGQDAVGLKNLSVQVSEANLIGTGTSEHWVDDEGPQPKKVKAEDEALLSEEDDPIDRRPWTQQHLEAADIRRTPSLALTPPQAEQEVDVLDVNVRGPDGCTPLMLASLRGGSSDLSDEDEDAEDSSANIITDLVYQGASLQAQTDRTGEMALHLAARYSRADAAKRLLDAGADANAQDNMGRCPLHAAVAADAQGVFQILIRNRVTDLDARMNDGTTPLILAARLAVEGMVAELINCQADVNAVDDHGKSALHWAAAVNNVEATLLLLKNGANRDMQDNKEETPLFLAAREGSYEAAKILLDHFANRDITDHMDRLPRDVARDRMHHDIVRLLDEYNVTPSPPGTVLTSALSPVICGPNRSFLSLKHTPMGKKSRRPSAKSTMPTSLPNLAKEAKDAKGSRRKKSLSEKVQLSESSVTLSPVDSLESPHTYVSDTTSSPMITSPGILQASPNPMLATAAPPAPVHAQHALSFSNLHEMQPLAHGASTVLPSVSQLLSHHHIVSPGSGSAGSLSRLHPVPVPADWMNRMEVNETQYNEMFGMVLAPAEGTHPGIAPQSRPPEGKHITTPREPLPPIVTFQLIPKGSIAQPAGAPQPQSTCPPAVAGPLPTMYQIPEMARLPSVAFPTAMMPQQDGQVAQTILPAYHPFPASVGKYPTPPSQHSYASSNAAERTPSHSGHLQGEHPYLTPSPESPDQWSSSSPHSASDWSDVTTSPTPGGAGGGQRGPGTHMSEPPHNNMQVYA
Pro-neuregulin-1, membrane-bound isoform (Homo sapiens), sequence (Q02297 whole entry, looked up, the tested form may be a part, canonical isoform): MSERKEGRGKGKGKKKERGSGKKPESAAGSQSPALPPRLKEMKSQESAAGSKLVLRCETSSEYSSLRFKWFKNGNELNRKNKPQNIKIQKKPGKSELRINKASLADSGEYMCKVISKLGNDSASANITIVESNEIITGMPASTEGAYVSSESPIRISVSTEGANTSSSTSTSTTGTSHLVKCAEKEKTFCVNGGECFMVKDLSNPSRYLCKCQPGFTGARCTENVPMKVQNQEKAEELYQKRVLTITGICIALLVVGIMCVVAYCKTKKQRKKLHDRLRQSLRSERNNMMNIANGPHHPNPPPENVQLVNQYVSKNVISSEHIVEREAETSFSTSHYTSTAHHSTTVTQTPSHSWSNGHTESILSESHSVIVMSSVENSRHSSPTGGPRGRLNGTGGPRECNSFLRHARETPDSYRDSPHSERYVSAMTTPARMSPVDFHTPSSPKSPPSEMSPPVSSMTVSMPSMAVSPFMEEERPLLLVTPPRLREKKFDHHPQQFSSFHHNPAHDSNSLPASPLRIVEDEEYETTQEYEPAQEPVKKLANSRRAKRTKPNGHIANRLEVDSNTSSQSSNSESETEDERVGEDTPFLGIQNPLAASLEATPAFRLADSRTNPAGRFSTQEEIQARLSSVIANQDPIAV

| SMILES | composite z-score [1] | composite z-score [2] | composite z-score [3] | composite z-score [4] | composite z-score [5] | composite z-score [6] | composite z-score [7] | z-score [8] | composite z-score [9] | composite z-score [10] |
| --- | --- | --- | --- | --- | --- | --- | --- | --- | --- | --- |
| COC(=O)C1=C(C)N(Cc2ccccc2)C2=C3C(=O)N(c4ccccc4)C(=O)[C@@H]3[C@@](O)(C(=O)OC)C(=O)N2[C@@H]1c1ccccc1 | -0.302 and -0.483 | 0.205 and 0.642 | -0.118 and -0.137 | 0.738 and 0.591 | 0.897 and 1.21 | 0.383 and 0.418 | 1.02 and 0.99 | 0.0445 (inactive) and -1.22 (inactive) | 0.366 and 0.346 | -0.166 and -0.375 |
| C=C(C)C(=O)OC[C@@H]1CN2[C@@H](CC[C@@H](C)[C@@H]2c2ccc(Br)cc2)C(=O)O1 | -0.577 | -0.275 | -0.083 | 0.733 | 0.636 | 0.776 | 1.1 | -0.889 (inactive) | 0.129 | -0.0645 |
| CCOC(=O)NN=C1C[C@@H](O)[C@@H](O)[C@@H]2[C@@H]3C(=O)N(Cc4ccccc4)C(=O)[C@@H]3CC[C@@H]12 | -0.629 | 0.0854 | -0.202 | 0.295 | 0.388 | 0.318 | -0.026 | -0.0833 (inactive) | -0.0089 | -0.0391 |
| C=C[C@H](OC)[C@@H](O)c1ccc(OCCO)cc1 | 1.29 and 1.32 | -0.768 and -0.833 | -0.219 and -0.121 | -1.19 and -0.295 | -1.86 and -1.69 | -0.102 and -0.296 | 0.604 and 0.0642 | 0.298 (inactive) and 0.277 (inactive) | -1.29 and -0.821 | -0.405 and -0.268 |
| C[N+](C)(C)CCCCNC(=O)[C@H]1C[C@H]2C(=O)N[C@@H](CCCC[N+](C)(C)C)C(=O)N2[C@H]1c1ccc(O)cc1 | -0.589 and -0.197 | 2 and 1.03 | -0.051 and -0.216 | 0.889 and 0.379 | 0.443 and -0.234 | 0.289 and -0.641 | 1.38 and 0.394 | 0.717 (inactive) and 0.376 (inactive) | -0.142 and 0.287 | 0.21 and -0.134 |
| CCOC(=O)CCN1C(=O)[C@H]2[C@H]3[C@H](O)[C@H](O)CC(=NNC(=O)OCC)[C@@H]3CC[C@H]2C1=O | -0.144 | 0.303 | -0.0459 | 0.348 | 0.708 | -0.388 | -0.0801 | 0.142 (inactive) | 0.62 | -0.0994 |
| CC(C)CCN1CCc2nc(-c3ccccc3)c3c(c2C1)CO[C@@H](C)C3 | 1.3 | 0.0532 | -0.0996 | 0.491 | 0.698 | 0.334 | 1.17 | -0.174 (inactive) | 0.57 | 0.208 |
| C=CC[C@H](O)c1ccc(OCCO)cc1 | 0.857 and 0.327 | -0.688 and 0.148 | -0.153 | -1.16 and -0.746 | -1 and -1.04 | 0.524 and -0.434 | 0.176 and 0.997 | 0.831 (inactive) and 2.16 (inactive) | -0.396 and -0.905 | -0.261 and -0.296 |
| O=c1n(-c2ccccc2)c(=O)n2n1CC[C@@H]1C(=NOC[C@@H](O)COCc3ccco3)[C@H]3O[C@H]3[C@@H](O)[C@@H]12 | -0.538 and -0.609 | 1.27 and 1.24 | -0.209 and -0.258 | 0.265 and -0.486 | -0.0496 and 0.156 | -0.498 and -0.0731 | 0.874 and -0.672 | 0.193 (inactive) and -0.52 (inactive) | 0.0872 and 0.231 | -0.0994 and -0.069 |
| C=CCN(CCCC)C(=O)C1N(C(C)(C)CO)C(=O)C2C(C(=O)O)C3C=CC21O3 (stereo not given) | 0.501 and 0.858 | -0.796 and -1.83 | -0.249 and -0.252 | -1.94 and -1.01 | -1.33 and -1.67 | 1.06 and -1.21 | 0.111 and -0.645 | 1.4 (inactive) and 0.963 (inactive) | -1.12 and -0.587 | -0.204 and -0.0645 |
| C=CCN(CCCCC)C(=O)C1N(CCCCCCO)C(=O)C2C(C(=O)O)C3C=CC21O3 (stereo not given) | 1.25 and 0.679 | -0.833 and -1.2 | -0.2 and -0.248 | -1.43 and -1.82 | -2.1 and -1.82 | -0.54 and 0.234 | 1.07 and 1.32 | -0.0502 (inactive) and -0.095 (inactive) | -0.855 and -1.02 | -0.331 and -0.287 |
| COC(=O)C1=C(C)N(Cc2ccccc2)[C@]23O[C@](C(=O)OC)(C(=O)N2[C@@H]1c1ccccc1)[C@@H](C(=O)OC)[C@H]3C(=O)OC | 0.202 and -0.441 | -0.295 and -0.1 | -0.112 and -0.0712 | -0.204 and 0.255 | -0.481 and 0.25 | 0.943 and -0.386 | 0.393 and 0.208 | -0.125 (inactive) and -0.101 (inactive) | -0.243 and -0.0583 | -0.137 and -0.189 |
| C=CCN(CCCCC)C(=O)C(c1cccs1)N(C(=O)/C=C\C(=O)O)c1ccc(CCO)cc1 (stereo not given) | 0.786 and 0.657 | -1.96 and -1.13 | -0.182 and -0.201 | -0.507 and -1.34 | -1.77 and -0.81 | 0.279 and -0.706 | 1.53 and 1.51 | 0.349 (inactive) and 0.348 (inactive) | -0.713 and -0.498 | 0.106 and -0.274 |
| C=CCN(C(=O)C(c1cccs1)N(C(=O)/C=C\C(=O)O)c1ccc(CCO)cc1)C(C)(C)C (stereo not given) | 0.396 and 0.476 | -0.534 and -0.804 | -0.212 and -0.192 | -0.439 and -1.66 | -0.898 and -1.52 | 1.04 and 2.28 | 0.71 and 1.3 | 1.28 (inactive) and 0.16 (inactive) | -0.23 and -0.706 | -0.0618 and -0.134 |
| C=CCN(C(=O)C(c1cccs1)N(C(=O)/C=C\C(=O)O)C(C)(C)CO)c1ccc(OC)cc1 (stereo not given) | 0.865 and 0.636 | -0.709 and 0.408 | -0.204 and -0.158 | -1.37 and -0.882 | -0.907 and -1.48 | 1.46 and 1.42 | 1.36 and 0.431 | -0.447 (inactive) and 1.44 (inactive) | -0.337 and -0.451 | -0.482 and -0.0645 |
| CC(C)=NOC[C@@H](O)COCc1ccco1 | -0.0008 | 2.26 | -0.0924 | 0.0026 | -1.37 | 0.126 | -0.603 | 0.929 (inactive) | -0.549 | -0.0645 |
